# Only a selection was taken, and hits are over-represented in it overall.
# HT1080 IDH1KD tx = qHTS for induction of synthetic lethality in tumor cells producing 2HG: qHTS for the HT-1080-IDH1KD cell line | AID 686971, 2013 | HT-1080 IDH1 knockdown viability, ATP luminescence, 48 h | Potency, µM (highest dose often 46.1 µM), inactives show at the highest dose activity, negative = toxicity, most hits filed as cytotoxic | 2% of 360,000 active;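 also: potency is read from the fitted curve at half-maximal effect; 0% = DMSO wells and -100% = cell-free medium wells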
#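 Knockdown cells (IDH1KD HT-1080) received compounds 2 h after plating at 750 cells/well and were kept 48 h at 37 °C in 5% FBS RPMI. A CellTiter-Glo luminescence read gave % activity for curve fitting.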
# DT40 TDP1 CPT = qHTS for Inhibitors of human tyrosyl-DNA phosphodiesterase 1 (TDP1): qHTS in cells in presence of CPT | chicken DT40 Tdp1-/-;hTDP1 cells + 20 nM CPT, ATP luminescence, 48 h | Potency, µM (titrated, usually from 46.2 µM), inactives show top-dose activity change, negative = growth inhibition, actives largely listed as inhibitors | 12% of 420,000 active | AID 686979, 2013; also: potency is read from the fitted curve at half-maximal effect; nearly all actives have a fitted effect of over 55% in size
#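 Cell growth measured by CellTiter-Glo luminescence after a minimum 48 h, 37 C compound exposure with 20 nM CPT in Tdp1-knockout DT40 cells stably expressing hTDP1, seeded 400/well; qHTS titration format.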
# 12-LOX inh = Primary qHTS assay for inhibitors of human arachidonate 12S-lipoxygenase (ALOX12): Round 2 | Polyunsaturated fatty acid lipoxygenase ALOX12 (Homo sapiens), P18054 | purified 12hLO, xylenol orange hydroperoxide absorbance | Potency, µM (series often up to 108 µM), without a hit: top-dose activity change, negative = inhibition, actives largely listed as inhibitors | 1.1% of 580,000 active | AID 1671190, 2021; also: potency is read from the fitted curve at half-maximal effect
# Target sequence (P18054 whole entry, looked up): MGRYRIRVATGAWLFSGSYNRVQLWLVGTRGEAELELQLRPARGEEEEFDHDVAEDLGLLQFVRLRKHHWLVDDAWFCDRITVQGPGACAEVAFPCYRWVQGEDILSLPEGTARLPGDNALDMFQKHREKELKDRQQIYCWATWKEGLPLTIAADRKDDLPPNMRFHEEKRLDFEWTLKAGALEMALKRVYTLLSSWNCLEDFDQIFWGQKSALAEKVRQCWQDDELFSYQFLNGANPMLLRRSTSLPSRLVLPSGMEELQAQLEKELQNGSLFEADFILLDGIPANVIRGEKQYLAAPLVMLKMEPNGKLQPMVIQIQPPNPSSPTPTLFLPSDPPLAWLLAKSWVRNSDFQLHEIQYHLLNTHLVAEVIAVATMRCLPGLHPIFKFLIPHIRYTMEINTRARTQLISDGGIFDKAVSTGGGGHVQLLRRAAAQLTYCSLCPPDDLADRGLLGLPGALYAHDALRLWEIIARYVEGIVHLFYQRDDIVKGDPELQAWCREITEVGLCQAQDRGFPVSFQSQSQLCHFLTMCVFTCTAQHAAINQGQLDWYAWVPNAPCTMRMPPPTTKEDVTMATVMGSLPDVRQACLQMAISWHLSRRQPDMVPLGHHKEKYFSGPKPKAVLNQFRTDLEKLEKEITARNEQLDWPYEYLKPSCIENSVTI
#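 Purified human 12hLO (150 nM final) in 25 mM Hepes, 0.01% Triton X-100, pH 7.0 was preincubated 15 min at room temperature with compound. Then 40 uM arachidonic acid was added, 30 min. Hydroperoxide was read by Fe-XO absorbance ratio 573/405 nm.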
# TDP1 cell noCPT = qHTS for Inhibitors of human tyrosyl-DNA phosphodiesterase 1 (TDP1): qHTS in cells in absence of CPT; Potency, µM (top dose mostly 46.2 µM), for the others: at the top dose activity change, negative = growth inhibition, actives largely listed as inhibitors; DT40 Tdp1-/- hTDP1 cells, no CPT, ATP luminescence, 48 h; 15% of 420,000 active; also: potency is read from the fitted curve at half-maximal effect; nearly all actives have a fitted effect of over 55% in size
#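 Compound effects on proliferation are scored in DT40 Tdp1-/-;hTDP1 cells in the absence of CPT. ATP levels (CellTiter-Glo luminescence) are recorded after a ≥48 hr, 37 °C incubation.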
# IL-1B inflam inh = qHTS for Inhibitors of Inflammasome Signaling: IL-1-beta AlphaLISA Primary Screen. THP-1 LPS/ATP IL-1B secretion, AlphaLISA, 16 h; hits give low values. 4.7% of 360,000 active. AID 743279, 2014. activity change, % at 57.5 µM; in the data active = activity change below about -50%; inconclusive = mostly about -30% to -49%
#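 THP-1 cells pretreated 1 hr with compounds (up to 57.5 uM final), then stimulated with LPS (250 ng/mL final) plus ATP (1.25 mM final); secreted IL-1B measured by AlphaLISA after 16 hr, decreased signal indicating inhibition.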
# HT1080-NT tox = qHTS for induction of synthetic lethality in tumor cells producing 2HG: qHTS for the HT-1080-NT fibrosarcoma cell line; HT-1080-NT fibrosarcoma viability, CellTiter-Glo ATP luminescence, 48 h; Potency, µM (series often up to 46.1 µM), for the others: at the highest dose activity, negative = less viability, most hits filed as cytotoxic; 1.6% of 360,000 active; AID 686970, 2013;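 also: NT is the 2HG producing partner of a matched IDH1 knockdown line; potency is read from the fitted curve at half-maximal effect; 0% = DMSO-treated cells and -100% = media-only wells without cells; nearly all actives have a fitted effect of over 55% in size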
#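 Viability by CellTiter-Glo luminescence after 48 h compound exposure at 37C of HT-1080-NT cells (750/well, RPMI, 5% FBS). % activity scaled between DMSO wells and medium-only wells, then curve-fitted and categorized by curve class.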
# Starred values were filed as active, the others as inactive; i = inactive; ? = inconclusive; . = no result given; [ ] = dose if it differs, or a comment. Unless noted, calls follow the shape of the dose curve; as a rule, active = well fitted curve in the direction sought with a large enough effect; inconclusive = small, poorly fitted or top-dose-only effect, or another doubt; inactive = no such curve, though single readings can be large; an effect the other way counts as inactive or inconclusive. Unless noted, % is scaled to controls: 0 for no effect and ±100 for the full control effect.
SMILES,HT1080 IDH1KD tx,DT40 TDP1 CPT,12-LOX inh,TDP1 cell noCPT,IL-1B inflam inh,HT1080-NT tox
CC(C)CC(=O)NC(Nc1ccc([N+](=O)[O-])cc1)C(Cl)(Cl)Cl (stereo not drawn),-28.1%,18.4µM*,?,23.1µM*,6.7,?
CCc1nc2ccc(C(=O)NCCOc3ccc(OC)cc3)cn2c1N(C)Cc1ccc(OC)cc1,-3.2%,?,19.6%,20.6µM*,-22.1,?
O=C(COC(=O)C1CCC(=O)N1)Nc1ccccc1OC(F)F (stereo not drawn),19.9%,19.7%,-25.2%,19.6%,0.0,13.5%
CCOC(=O)C(CC(=O)O)c1ccccc1 (stereo not drawn),.,.,39.2%,.,.,.
CS(=O)(=O)Nc1ccccc1CNC(=O)CCS(=O)(=O)C1CCCC1,.,.,-27.1%,.,.,.
Cc1ccc(S(=O)(=O)Nc2cccc(-c3cn4ccsc4n3)c2)cc1,?,?,?,20.6µM*,8.6,?
N#C/C(C(=O)NCc1ccccc1)=C1/N=C(NC(=O)c2cccs2)c2ccccc21,-5.0%,16.4µM*,-0.3%,10.3µM*,15.1,-11.5%
O=[N+]([O-])c1cccc(S(=O)(=O)Nc2cccc(-c3ccc(N4CCOCC4)nn3)c2)c1,-1.7%,-12.7%,-25.4%,-21.6%,-3.2,-3.1%
CC(=O)NCCNc1nc2cc(-c3ccccc3)sc2c(=O)n1C,-13.0%,?,-4.9%,?,48.7,-9.0%
O=C(NCc1ccc(F)cc1)c1cc(C2CCCN(C(=O)c3ccccn3)C2)on1 (stereo not drawn),-3.6%,-21.2%,11.0%,-5.7%,0.0,3.8%
COc1ccc2c(c1)[C@H]1[C@H](CO2)[C@H](c2ccccc2)[C@]2(C)C(=O)Nc3ccccc3C(=O)N12,?,?,-13.7%,?,?,?
Cc1c(C(=O)N/N=C/c2ccc(Cl)cc2)[nH]c2ccc(Cl)cc12,3.26µM*,0.82µM*,0.7%,0.92µM*,55.6,5.8µM*
Cn1c(=O)c2c(ncn2CCC(=O)Nc2ccc(Cl)c(Cl)c2)n(C)c1=O,.,.,-6.4%,.,.,.
Cc1cc(=O)n(Cc2ccccc2)c(O)c1C#N,13.3%,-1.6%,17.8µM*,-12.9%,-2.6,12.7%
O=C(NN1C(=O)NC2(CCCCC2)C1=O)c1ccc(-c2ccc([N+](=O)[O-])cc2)o1,-7.5%,20.6µM*,?,20.6µM*,-7.2,-1.5%
CCN(C(=O)C1CCN(c2nc(-c3ccc(OC)cc3)no2)CC1)c1ccccc1,-3.9%,?,23.3%,?,20.6,8.5%
CCOC(=O)[C@@H]1[C@H]2COc3ccccc3[C@H]2N2C(=O)N(c3cccc(Cl)c3)C(=O)[C@@]12C,-8.8%,?,.,?,10.5,?
COc1ccc2c(c1)CCc1c(C(=O)N3CCOCC3)noc1-2,-22.2%,-26.9%,14.7%,-32.5%,-18.3,-12.8%
Cc1cc(NC(=O)c2ccccc2Cl)sc1C(=O)NC(C)c1ccc(NC(=O)C2CC2)cc1 (stereo not drawn),.,.,-2.4%,.,.,.
CCc1ccc(-c2nc3c(c(SCc4ccccc4)n2)Cc2c(CO)cnc(C)c2O3)cc1,.,-0.3%,-3.4%,-17.2%,.,.
Cc1ccc(C2C(C#N)=C(N)Oc3cc(C)oc(=O)c32)o1 (stereo not drawn),?,18.4µM*,?,18.4µM*,-5.5,-28.0%
CC1CC(C)(C)N(C(=O)CSc2ccc(-c3ccc(F)cc3)nn2)c2ccccc21 (stereo not drawn),?,?,-2.1%,22.4µM*,-89.9*,?
O=C(Nc1cccnc1)c1ccc(-c2cc(Cl)ccc2Cl)o1,0.0%,?,?,20.6µM*,-15.7,-5.7%
Cc1ccc2c(c1)c1c3n2CCN(C(=O)c2cccc(C(F)(F)F)c2)C3CCC1 (stereo not drawn),.,?,-3.6%,23.1µM*,.,.
CCNC(=O)c1ccc2nc(CCc3ccccc3)oc2c1,.,-22.9%,-6.3%,-18.6%,.,.
SMILES,HT1080 IDH1KD tx,DT40 TDP1 CPT,12-LOX inh,TDP1 cell noCPT,IL-1B inflam inh,HT1080-NT tox
O=C(c1ccccc1)N1CCC(N2Cc3ccccc3C2=O)CC1,.,.,2.9%[6.33 µM],.,.,.
O=C(Nc1cccc(Cl)c1)c1ccc2sc([C@H]3C[C@H](O)[C@@H](CO)O3)nc2c1,?,25.9µM*,2.6%,23.1µM*,2.5,-13.5%
COc1ccc(OC)c(S(=O)(=O)NCCOC23CC4CC(CC(C4)C2)C3)c1,8.1%,18.4µM*,-13.8%,7.31µM*,0.0,3.7%
COC(=O)c1ccc(/C=C(\C#N)c2ccccn2)cc1,-12.3%,?,-3.2%,?,24.6,-0.8%
COCCn1c(COc2cccc(-n3nnnc3C)c2)nnc1C1CC(N)C1 (stereo not drawn),.,.,-3.8%,.,.,.
COc1cc(/C=C2\C(=O)N(CCC#N)N=C2C)ccc1OCC(=O)Nc1ccccc1,-11.2%,?,?,?,-60.8*,-2.6%
CSc1nsc(N/N=C/c2ccccc2)c1C#N,0.0%,6.7%,22.1%,?,2.9,2.1%
Cc1ccc(NC(=O)CN(C)C(=O)C(C)N2CCCC(C(F)(F)F)C2)cc1 (stereo not drawn),.,.,-6.5%,.,.,.
COc1ccc(-c2noc(C(C)NC(=O)c3ccccc3Cl)n2)cc1 (stereo not drawn),.,.,15.8%,.,.,.
CCOCCCNC(=O)c1cc(Sc2cccc(Cl)c2)nc2ccccc12,.,?,?,14.6µM*,.,.
COc1cc(-c2cc(C(=O)Nc3ccc(O)cc3)c3ccccc3n2)cc(OC)c1OC,?,10.3µM*,44.7µM*,?,-51.8*,?
Fc1cccc(/C=N/Nc2nc3ccccc3[nH]2)c1,?,?,-3.6%,?,-91.2*,?
COCCCNC(=O)CSc1nc2ccccc2c(=O)n1Cc1ccc2c(c1)OCO2,-25.7%,-9.8%,0.0%,-15.3%,-0.4,0.0%
Cc1ccc(NC(=O)C(Sc2nnnn2C2CC2)c2ccccc2)cc1 (stereo not drawn),.,.,9.0%,.,.,.
CN(C)c1cc[n+](CC(=O)c2ccc(Br)cc2)cc1,-1.1%,16.4µM*,3.3%,?,16.1,-12.7%
Cc1cccnc1NC(=S)Nc1ccc(Cl)c(Cl)c1,-3.7%,-10.9%,8.91µM*,?,0.0,-5.7%
CSc1ccc(/C=C(\C#N)C(=O)NC2CCCCC2C)cc1 (stereo not drawn),?,?,-2.3%,10.3µM*,-119.9*,?
O=C1CC(/C=C/c2ccco2)=Nc2ccccc2N1,0.1%,?,.,?,0.0,1.3%

# Assay outcomes (PubChem BioAssay)
